Measured values from PubChem BioAssay (NCATS).
Records with an inconclusive call do not appear. Activity calls are given as the source filed them. Unless noted, the call rests on the fitted dose curve; in most records, active means well fitted inhibition curve with a large enough effect; inconclusive means small, poorly fitted or top-dose-only effect; inactive means flat fitted curve, though single readings scatter.

How the values were obtained:
[1] = qHTS drug screen for cell cycle checkpoint inhibitors in PARPi-resistant BRCA-mutant ovarian cancer cell lines. (AID 1963452; calls by dose curve); settings: PEO1/OlaR viability, CellTiter-Glo luminescence, 96 h; for Z-AUC: stronger effect = lower value
How it was run: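 PEO1, PEO4 and PEO1/OlaR ovarian cancer cells, 600 per well, exposed 96 h at 37C to a dilution series. Viability read by CellTiter-Glo luminescence, normalized to DMSO and empty wells; activity summarized as Z-AUC.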

[2] = qHTS for identification of novel therapeutic agents for treatment of microphthalmiaassociated transcription factor (MiT) renal cell carcinoma (RCC) (AID 1963991; calls by dose curve); settings: CellTiter-Glo, 48 h; for z-score: stronger effect = lower value; for Potency: active = Z-AUC below -0.8 in all three lines
How it was run: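 Curves over 11 concentrations were fitted to CellTiter-Glo luminescence, scaled between empty wells (0%) and DMSO (100%) viability. Cells were UOK109, UOK124 and UOK145 TFE3-fusion RCC lines at 500/well, exposed 48 hours at 37 C.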

[3] = qHTS profiling for inhibitors of Plasmodium falciparum proliferation (AID 504749); further: nearly all actives have a fitted effect of over 60% in size;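 on activity, negative = inhibition: 0% = DMSO vehicle and full inhibition = artemisinin control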; settings: P. falciparum in erythrocytes, SYBR Green DNA, 72 h
How it was run: (§1)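 P. falciparum-infected erythrocytes (0.3% parasitemia, 2.5% hematocrit) incubated with compound 72 h at 37 C, 5% CO2. Parasite DNA detected by SYBR Green after lysis, overnight at room temperature; normalised to 0.29 uM artemisinin and DMSO.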

3D7 = test: as above; settings: P. falciparum in erythrocytes, SYBR Green DNA, 72 h; series mostly up to 28.7 µM
How it was run: as §1

7G8 = test: as above; settings: P. falciparum in erythrocytes, SYBR Green DNA, 72 h; series mostly up to 28.7 µM
How it was run: as §1

AA1029 = test: as above; settings: P. falciparum in erythrocytes, SYBR Green DNA, 72 h; series mostly up to 28.7 µM
How it was run: as §1

[4] = measured here: PEO1 parental Z-AUC
[5] = TFE3-RCC UOK109 viability, measured here: UOK109 Z-AUC
[6] = TFE3-RCC viability, measured here: UOK124 Z-AUC
[7] = TFE3-RCC viability, measured here: UOK145 Z-AUC
[8] = at 28.7 µM (top of the series), parasite line A
[9] = at 28.7 µM (top of the series), parasite line B
Potency means the concentration at half of the fitted maximal effect.

## NC(=O)c1cccnc1
[1]
  Z-AUC: 1.48 (inactive)
[1]; [4]
  Z-AUC: 1.33
[1]; measured here: PEO4 Z-AUC
  Z-AUC: 1.21
[2]; [5]
  z-score: 0.739
[2]; [6]
  z-score: 0.417
[2]; [7]
  z-score: -0.282
[3]; [8]
  activity, negative = inhibition: 9.61% (inactive)
[3]; [9]
  activity, negative = inhibition: 2.45% (inactive)
3D7
  Potency: inactive
7G8
  Potency: inactive
AA1029
  Potency: inactive

## CCCc1nc(C)c2c(=O)[nH]c(-c3cc(S(=O)(=O)N4CCN(CC)CC4)ccc3OCC)nn12
[1]
  Z-AUC: 1.15 (inactive)
[1]; [4]
  Z-AUC: 0.477
[1]; measured here: PEO4 Z-AUC
  Z-AUC: 0.621
[3]; [8]
  activity, negative = inhibition: -13.4% (inactive)
[3]; [9]
  activity, negative = inhibition: -10.2% (inactive)
3D7
  Potency: inactive
7G8
  Potency: 7.08 µM (active)

## COc1cc(NCc2ccc3nc(N)nc(N)c3c2C)cc(OC)c1OC
[1]
  Z-AUC: 0.262 (inactive)
[1]; [4]
  Z-AUC: 0.153
[1]; measured here: PEO4 Z-AUC
  Z-AUC: -0.254
[3]; parasite line A
  Potency: 0.0035 µM (active)
[3]; parasite line B
  Potency: 0.0071 µM (active)
3D7
  Potency: 0.0063 µM (active)
7G8
  Potency: 0.0794 µM (active)
AA1029
  Potency: 1 µM (active)

## CCOc1cc(N)c(Cl)cc1C(=O)NCC1CN(Cc2ccc(F)cc2)CCO1 (configuration not stated)
[1]
  Z-AUC: 1.79 (inactive)
[1]; [4]
  Z-AUC: 1.17
[1]; measured here: PEO4 Z-AUC
  Z-AUC: 1.21
[2]; [5]
  z-score: -0.211
[2]; [6]
  z-score: 0.779
[2]; [7]
  z-score: 0.352
[3]; parasite line A
  Potency: 2.51 µM (active)
[3]; parasite line B
  Potency: 11.2 µM (active)
7G8
  Potency: 11.2 µM (active)
AA1029
  Potency: 12.6 µM (active)

## CC(N)C12CC3CC(CC(C3)C1)C2 (configuration not stated)
[1]
  Z-AUC: 0.887 (inactive)
[1]; [4]
  Z-AUC: 0.571
[1]; measured here: PEO4 Z-AUC
  Z-AUC: 0.722
[2]; [5]
  z-score: 0.00344
[2]; [6]
  z-score: 0.654
[2]; [7]
  z-score: 0.503
[3]; [8]
  activity, negative = inhibition: 7.36% (inactive)
[3]; [9]
  activity, negative = inhibition: -12% (inactive)

## NC(N)=NC(N)=NCCc1ccccc1
[1]
  Z-AUC: 1.13 (inactive)
[1]; [4]
  Z-AUC: 0.288
[1]; measured here: PEO4 Z-AUC
  Z-AUC: 0.483
[3]; at 12.8 µM (top of the series), parasite line A
  activity, negative = inhibition: -25.4% (inactive)
[3]; at 12.8 µM (top of the series), parasite line B
  activity, negative = inhibition: -8.82% (inactive)
[3]; [9]
  activity, negative = inhibition: -17% (inactive)
3D7
  Potency: inactive
7G8
  Potency: inactive
AA1029
  Potency: inactive

## CC(C)C[C@H](NC(=O)[C@H](CCc1ccccc1)NC(=O)CN1CCOCC1)C(=O)N[C@@H](Cc1ccccc1)C(=O)N[C@@H](CC(C)C)C(=O)[C@@]1(C)CO1
[1]
  Potency: 0.0098 µM (active)
[1]; [4]
  Z-AUC: -3.02
[1]; measured here: PEO4 Z-AUC
  Z-AUC: -2.77
[2]; TFE3-RCC UOK109 viability
  Potency: 1.48 µM (active)
[2]; [5]
  z-score: -1.85
[2]; [6]
  z-score: -2.71
[2]; [7]
  z-score: -3.3

## CCCN[C@H]1CCc2nc(N)sc2C1
[1]
  Z-AUC: -0.0876 (inactive)
[1]; [4]
  Z-AUC: -1.06
[1]; measured here: PEO4 Z-AUC
  Z-AUC: -0.574
[2]; [5]
  z-score: 0.498
[2]; [6]
  z-score: 0.618
[2]; [7]
  z-score: 0.718
[3]; [8]
  activity, negative = inhibition: 16.7% (inactive)
[3]; [9]
  activity, negative = inhibition: 18.6% (inactive)
3D7
  Potency: inactive
7G8
  Potency: inactive
AA1029
  Potency: inactive

## Cn1nnc2c(C(N)=O)ncn2c1=O
[1]
  Z-AUC: 1.52 (inactive)
[1]; [4]
  Z-AUC: 1.36
[1]; measured here: PEO4 Z-AUC
  Z-AUC: 1.39
[2]; [5]
  z-score: 0.106
[2]; [6]
  z-score: 0.527
[2]; [7]
  z-score: 0.42
[3]; [8]
  activity, negative = inhibition: 6.45% (inactive)
[3]; [9]
  activity, negative = inhibition: 3.99% (inactive)
3D7
  Potency: inactive
7G8
  Potency: inactive
AA1029
  Potency: inactive

## O=NN(CCCl)C(=O)NC1CCCCC1
[1]
  Z-AUC: 0.23 (inactive)
[1]; [4]
  Z-AUC: 1.4
[1]; measured here: PEO4 Z-AUC
  Z-AUC: 1.4
[2]; [5]
  z-score: 0.385
[2]; [6]
  z-score: 1.51
[2]; [7]
  z-score: 1.28
[3]; [8]
  activity, negative = inhibition: 5.42% (inactive)
[3]; [9]
  activity, negative = inhibition: 5.97% (inactive)
3D7
  Potency: inactive
7G8
  Potency: inactive
AA1029
  Potency: inactive

## C[C@@H]1CN(c2c(F)c(N)c3c(=O)c(C(=O)O)cn(C4CC4)c3c2F)C[C@H](C)N1
[1]
  Z-AUC: 1.35 (inactive)
[1]; [4]
  Z-AUC: 1.39
[1]; measured here: PEO4 Z-AUC
  Z-AUC: 1.15
[2]; [5]
  z-score: 1.8
[2]; [6]
  z-score: 2.67
[2]; [7]
  z-score: 1.6

## Nc1nc(F)nc2c1ncn2[C@@H]1O[C@H](CO)[C@@H](O)[C@@H]1O
[1]
  Z-AUC: 0.0458 (inactive)
[1]; [4]
  Z-AUC: 0.0902
[1]; measured here: PEO4 Z-AUC
  Z-AUC: 0.704
[2]; TFE3-RCC UOK109 viability
  Potency: 0.372 µM (active)
[2]; [5]
  z-score: -1.54
[2]; [6]
  z-score: -1.3
[2]; [7]
  z-score: -1.61

## CCCc1cc(C(N)=S)ccn1
[1]
  Z-AUC: 1.52 (inactive)
[1]; [4]
  Z-AUC: 1.53
[1]; measured here: PEO4 Z-AUC
  Z-AUC: 1.99
[2]; [5]
  z-score: 1.43
[2]; [6]
  z-score: 0.537
[2]; [7]
  z-score: 0.979
[3]; [8]
  activity, negative = inhibition: 2.28% (inactive)
[3]; [9]
  activity, negative = inhibition: 5.15% (inactive)
3D7
  Potency: inactive
7G8
  Potency: inactive
AA1029
  Potency: inactive

## C[C@@H](NCCCc1cccc(C(F)(F)F)c1)c1cccc2ccccc12
[1]
  Z-AUC: 0.769 (inactive)
[1]; [4]
  Z-AUC: 0.263
[1]; measured here: PEO4 Z-AUC
  Z-AUC: 0.404
[2]; [5]
  z-score: 1.16
[2]; [6]
  z-score: 0.808
[2]; [7]
  z-score: 0.348
[3]; parasite line B
  Potency: 5.62 µM (active)
3D7
  Potency: 11.2 µM (active)
7G8
  Potency: 1.12 µM (active)
AA1029
  Potency: 6.31 µM (active)

## CNC1CCCN(c2c(F)cc3c(=O)c(C(=O)O)cn(C4CC4)c3c2OC)C1 (configuration not stated)
[1]
  Z-AUC: 1.39 (inactive)
[1]; [4]
  Z-AUC: 1.15
[1]; measured here: PEO4 Z-AUC
  Z-AUC: 1.09
[3]; [8]
  activity, negative = inhibition: 5.3% (inactive)
[3]; [9]
  activity, negative = inhibition: 5% (inactive)
3D7
  Potency: inactive
7G8
  Potency: inactive
AA1029
  Potency: inactive

## O=C(O)c1cc(=O)[nH]c(=O)[nH]1
[1]
  Z-AUC: 0.444 (inactive)
[1]; [4]
  Z-AUC: -0.118
[1]; measured here: PEO4 Z-AUC
  Z-AUC: -0.128
[2]; [5]
  z-score: 1.07
[2]; [6]
  z-score: 0.79
[2]; [7]
  z-score: 1.38
[3]; [8]
  activity, negative = inhibition: 24.2% (inactive)
[3]; [9]
  activity, negative = inhibition: 6.15% (inactive)
3D7
  Potency: inactive
AA1029
  Potency: inactive

## O=S(=O)(O)CCS
[1]
  Z-AUC: 0.603 (inactive)
[1]; [4]
  Z-AUC: 1.56
[1]; measured here: PEO4 Z-AUC
  Z-AUC: 1.53
[2]; [5]
  z-score: -0.566
[2]; [6]
  z-score: 1.05
[2]; [7]
  z-score: -0.757
[3]; [8]
  activity, negative = inhibition: 8.7% (inactive)
[3]; [9]
  activity, negative = inhibition: 5.78% (inactive)
3D7
  Potency: inactive
7G8
  Potency: inactive
AA1029
  Potency: inactive

## CCN1CCCC1CNC(=O)c1cc(S(N)(=O)=O)ccc1OC (configuration not stated)
[2]; [5]
  z-score: 0.447
[2]; [6]
  z-score: 0.683
[2]; [7]
  z-score: 0.799

## O=c1cc(O)c(Cl)c[nH]1
[1]
  Z-AUC: 1.39 (inactive)
[1]; [4]
  Z-AUC: 1.19
[1]; measured here: PEO4 Z-AUC
  Z-AUC: 1.11
[3]; [8]
  activity, negative = inhibition: -6.01% (inactive)
[3]; [9]
  activity, negative = inhibition: 8.72% (inactive)
3D7
  Potency: inactive
7G8
  Potency: inactive
AA1029
  Potency: inactive
